The list is not random: actives were taken first. Their share in the collection is about 8.2%.
MCF10A rereplic: inducers of DNA re-replication in MCF 10A breast cells | MCF 10A DNA re-replication, Hoechst nuclear intensity, 48 h | Potency, µM (series often up to 46.1 µM), without a hit: at the highest dose activity, positive = re-replication, actives largely listed as activators | 350,000 compounds, 2.9% hits; note: % of control where 0% means no effect; nearly all actives have a fitted effect of over 50% in size
KB-V1 cytotox: kills drug-selected multidrug resistant KB-V1 cells; 400,000 compounds, 3.4% hits; KB-V1 MDR cells viability, CellTiter-Glo, 72 h; Potency, µM (highest dose often 46.1 µM), hits mostly cytotoxic; note: % is set by controls: 0 for no effect and ±100 for the full control effect; nearly all actives have a fitted effect of over 60% in size
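KB-V1 cells (P-gp-expressing MDR subline of KB-3-1) in phenol-red-free DMEM with 10% FBS were exposed to library compounds over a concentration series for 72 h at 37 degrees C. Viability read by CellTiter-Glo luminescence; concentration-effect curves fitted after normalization.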
KB-3-1 tox: kills parental KB-3-1 adenocarcinoma cells; 400,000 compounds, 1.4% hits; KB-3-1 viability, CellTiter-Glo ATP luminescence, 72 h; Potency, µM (top dose mostly 46.1 µM), usual class: cytotoxic; AID 1347075; note: % is set by controls: 0 for no effect and ±100 for the full control effect; nearly all actives have a fitted effect of over 60% in size
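72 h, 37 °C compound treatment of KB-3-1 parental cells; CellTiter-Glo added, 10 min, luminescence read. Data corrected against DMSO-only plates and normalized before curve fitting.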
SW480 rereplic: inducers of DNA re-replication in SW480 colon cancer cells. SW480 DNA re-replication, Hoechst DNA content imaging, 48 h. Potency, µM (series often up to 46.1 µM), for the others: top-dose re-replication activation, usual class: activators. 340,000 compounds, 1.8% hits; note: % of control where 0% means no effect; nearly all actives have a fitted effect of over 55% in size
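Quantitative HTS format with DMSO vehicle controls; 48 hr drug incubation at 37 C, then 40 min Hoechst staining and scanning imager measurement at 405 nm excitation.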
ELG1 DNA repair: inhibitors of ELG1-dependent DNA repair in HEK293T cells. Potency, µM (highest dose often 46.1 µM), for inactives: at the top dose activity change, negative = inhibition, most hits filed as inhibitors. HEK293T ELG1-luciferase reporter, luminescence, 16 h; DNA damage induced by 5-fluorouridine. 330,000 compounds, 2.3% hits; note: % is set by controls: 0 for no effect and ±100 for the full control effect; nearly all actives have a fitted effect of over 55% in size
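Cells (2,000 per well) received 5-fluorouridine plus test compound or DMSO and were incubated 16 hr at 37 °C, 5% CO2. Luciferase activity was read by luminescence 30 min after ONE-Glo addition; signal suppression marked inhibition of damage-induced ELG1 function.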
An asterisk follows results filed as active; i = inactive; ? = inconclusive; . = not tested or not shown; ! = not confirmed by another sample; [ ] = dose if it differs, or a comment. Calls come from the whole dose curve; as a rule, active = well fitted curve in the direction sought with a large enough effect; inconclusive = small, poorly fitted or top-dose-only effect, or another doubt; inactive = no such curve, though single readings can be large; an effect the other way counts as inactive or inconclusive. Potency is the fitted concentration of half-maximal effect.

SMILES	MCF10A rereplic	KB-V1 cytotox	KB-3-1 tox	SW480 rereplic	ELG1 DNA repair
Cc1cc(C)cc(OCC(=O)Nc2ccccc2N2CCCCC2)c1	8.2µM*	i	i	?	-14.5%
COc1ccc(N2CCN(CCCn3c(=S)[nH]c4ncccc4c3=O)CC2)cc1	7.0%	i	6.51µM*	1.3%	?
O=C(Nc1cccc(NC(=O)c2cccs2)c1)c1ccc([N+](=O)[O-])o1	18.5%	?	16.4µM*	?	16.4µM*
CC(C)c1ccc(CC(=O)N2CCC2(C)C(=O)Nc2cnc3ccccc3c2)cc1 (centres undefined)	.	i	i	.	.
Cc1ccc(Sc2nc3ccc(C)cn3c(=O)c2/C=N/O)cc1	16.4µM*	i	i	?	5.0%
Cc1cc(C(=O)OC(C)C(=O)NC2CCCCC2C)c2ccccc2n1 (centres undefined)	.	i	i	.	.
O=C(c1cnn2c(C(F)(F)F)cc(-c3ccco3)nc12)N1CCc2ccccc2C1	0.8%	?	i	0.0%	23.1µM*
CN1CCCC(CN2c3ccccc3Sc3ccccc32)C1 (centres undefined)	-24.8%	?	i	?	9.3%
CC(C)CCSc1nc(N2CCOCC2)c2c(c1C#N)CC(C)(C)OC2	?	8.2µM*	i	21.6%	11.6µM*
Cc1ccc(CN(C(=O)c2ccc(C(C)(C)C)cc2)c2ccccn2)o1	.	i	i	.	.
Cc1ccn2c(Nc3ccccc3C)c(-c3ccncc3)nc2c1	-0.4%	23.1µM*!	i	?	?
Nn1cnnc1SCC(=O)N1CCc2ccccc2C1	-3.2%	i	i	-0.9%	0.9%
COc1cc(-c2nnc(SCc3c(F)cccc3Cl)o2)cc(OC)c1OC	?	?	?	-0.4%	?
CCOC(=O)C1CCCCN1C(=O)/C(=C/c1ccc(OC)cc1)c1ccc(OC)c(OC)c1 (centres undefined)	0.3%	i	i	4.6%	18.3µM*
CCOc1ccc(C2=Nc3ccccc3C(c3ccc(N4CCOCC4)cc3)=NN2)cc1	16.4µM*	4.11µM*	16.4µM*	20.6µM*	?
Cc1ccc(-c2cc(C(F)(F)F)n3nc(C(=O)N4CCN5CCCC5C4)cc3n2)cc1 (centres undefined)	?	i	i	?	-24.8%
COc1ccc(/C(O)=C(\C#N)c2nc3ccccc3n2C)cc1OC	18.8%	5.8µM*	i	-12.2%	2.5%
CCN(CC)S(=O)(=O)c1cc([N+](=O)[O-])ccc1NNC(=O)Nc1ccc(F)cc1	23.1µM*	i	?	-1.0%	?
Cn1c(CN2CCCCC2)nc2cc(NC(=O)c3ccccc3Cl)ccc21	-3.2%	14.6µM*!	?	0.0%	?
Cc1cccc(NC(=O)CC2C(=O)NCCN2C(=S)Nc2ccccc2)c1 (centres undefined)	16.4µM*	i	i	-0.6%	9.9%
O=C(NCCN1CCN(c2ccccc2)CC1)c1ccccc1F	14.6%	i	i	2.2%	5.6%
CN(C)P(=O)(Nc1cccc2ccccc12)Nc1cccc2ccccc12	28.9%	11.6µM*	i	-1.0%	?
COc1ccc(OC)c(NC(=O)CSc2nccn2-c2cc(C)cc(C)c2)c1	.	?	i	.	.
CCCCCn1c(CN(C)Cc2ccccc2)nc2c1c(=O)n(C)c(=O)n2C	?	2.31µM*	18.4µM*	4.6%	18.4µM*
CC(=O)C(C(C)=O)c1c(Cl)c(O)c(O)c2c(C(=O)c3ccccc3)coc12	?	?	13µM*	-0.4%[9.22 µM]	?
SMILES	MCF10A rereplic	KB-V1 cytotox	KB-3-1 tox	SW480 rereplic	ELG1 DNA repair
O=C(CSc1nc2ccc(Cl)cc2[nH]1)NCc1ccco1	?	?	i	-1.6%	1.8%
O=C(Cc1ccc(Cl)cc1)c1c[nH]c(C(=O)NCCCn2ccnc2)c1	1.84µM*	i	i	-80.6%	-3.0%
CC(=NNC(=S)N1CCN(c2ccccn2)CC1)c1ccccn1	0.1%	7.31µM*	i	?	.
CC(=O)Oc1ccc2c(=O)c(Oc3ccccc3)coc2c1OC(C)=O	?	13µM*	?	?	-2.2%
Cc1cccnc1NC(=O)c1c(O)c2ccccc2n(C)c1=O	?	7.31µM*	i	13.0%	27.0%
N#Cc1cc2ccccc2nc1SCC(=O)Nc1ccccc1N1CCOCC1	-2.4%	4.61µM*	i	-7.9%	2.2%
O=C(COc1cccc(Cl)c1)Nc1nc(-c2ccc(S(=O)(=O)N3CCOCC3)cc2)cs1	?	?	i	1.4%	23.1µM*
CC1(C)OC(=O)C2(Cc3ccc(Cl)cc3N3CCCC32)C(=O)O1 (centres undefined)	.	i	i	.	.
COc1ccc(CSc2nnc(-c3ccncc3)n2C)cc1F	13.7%	i	i	-0.9%	4.3%
CCn1nc(C)c(C(=O)Nc2cc(Oc3ccc(Cl)cc3)cc([N+](=O)[O-])c2)c1C	8.2µM*	?	i	?	?
CCc1cccc(CC)c1NC(=O)COC(=O)CC1c2ccccc2CCN1S(=O)(=O)c1ccc(F)cc1 (centres undefined)	12.7%	18.4µM*	i	13.5%	?
CC(C)C[C@H](NC(=O)c1nc[nH]c1C(=O)N1CCN(c2ccccc2)CC1)C(=O)OCc1ccccc1	11.6µM*	i	i	1.2%[9.22 µM]	-0.1%
COc1ccc(-c2nc3cnccn3c2Nc2ccc(C)cc2)cc1	0.3%	i	i	4.7%	-0.5%
CCOC(=O)C(=C1Nc2ccccc2N1)n1c(-c2cccnc2)nc2ccccc21	.	20.6µM*	?	.	.
CCOP(=O)(OCC)c1nc(/C=C/c2ccccc2)oc1NCc1ccc(OC)cc1	?	i	i	?	?
C=NC(C(=O)NC1C(=O)N2C1SC(C)(C)C2C(=O)O)c1ccccc1 (centres undefined)	9.4%	.	.	-1.6%	.
O=C(CSc1nnc(NC2CCCCC2)s1)Nc1ccc(N2CCOCC2)cc1	16.5%	5.8µM*	i	-2.6%	?
